T cruzi growth-1 – blocks T. cruzi growth in NIH3T3 culture. T. cruzi beta-gal in NIH3T3, GalScreen luminescence, 90 h. inhibition, % at 8.34 µM. hit rate 5.9% among 77,000. AID 624255;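 active = mean inhibition above about 93%, with at least 55% of replicates each passing it, limit read from the data, passing the limit was not always enough; inconclusive = only one of those two conditions holds; inactive = neither condition holds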
C diff HTS – blocks growth of Clostridium difficile | Clostridium difficile clinical isolate growth, OD600, 24 h; stronger effect = lower value | growth activity, negative = inhibition, % at 16 µg/mL (by protocol) | hit rate 0.25% among 86,000;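 active = mean growth activity at or below -80% and every replicate also at or below -80%; inconclusive = mean at or below -80% but some replicate above -80%; inactive = mean growth activity above -80%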;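 note: 0% = DMSO wells and -100% = levofloxacin 16 µg/mL wells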
Pf Dd2 growth – blocks growth of Plasmodium falciparum Dd2 parasites; P. falciparum Dd2 growth, SYBR Green, 72 h; stronger effect = lower value; activity change, % at 10 µM; hit rate 2.3% among 94,000; in the data active = activity change below about -80%; inconclusive = no clear call, values can overlap the other calls
T cruzi growth-2 – blocks T. cruzi growth in NIH3T3 host cells; shares compounds with T cruzi growth-1; T. cruzi beta-gal in NIH3T3, GalScreen luminescence, 90 h; inhibition, % at 8.35 µM; hit rate 72% among 5,600;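 active = mean replicate inhibition above about 95% and at least 55% of replicates individually reaching it, limit read from the data; inconclusive = only one of the two criteria is met; inactive = neither criterion is met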
T cruzi growth-3 – blocks T. cruzi growth in NIH3T3 host cells. shares compounds with T cruzi growth-1. T. cruzi beta-gal in NIH3T3, GalScreen luminescence, 90 h. inhibition, % at 2.09 µM. hit rate 21% among 5,600. AID 651740;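 active = mean inhibition above about 95%, with at least 55% of replicates also reaching it, limit read from the data; inconclusive = meets just one of the two conditions; inactive = meets neither condition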;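 note: plate controls were neutral control median for no effect and positive control median for full effect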
3T3 cytotox – NIH/3T3 (mouse) viability loss. NIH/3T3 viability, CellTiter-Glo ATP luminescence, 90 h. cytotoxicity (signal decrease), % at 8.35 µM. shares compounds with T cruzi growth-1. AID 651742. hit rate 14% among 5,600;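 active = mean signal decrease across replicates above about 35% based on untreated-well scatter, with enough replicates individually passing, limit read from the data; inconclusive = no rule stated though some were filed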;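 note: 0% = median of neutral control wells and 100% = median of positive control wells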
NIH3T3 tox 2 – kills mouse NIH/3T3 fibroblasts | hit rate 56% among 5,600 | inhibition, % at 24.9 µM | NIH/3T3 viability, CellTiter-Glo ATP luminescence, 90 h | AID 651744 | shares compounds with T cruzi growth-1;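 active = mean loss of cell viability signal at or above a set limit, and enough replicates individually reaching it; inconclusive = meets only the mean limit or only the replicate share; inactive = meets neither condition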;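 note: 0% = median of neutral control wells and 100% = median of positive control wells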
* hit, by the source's call; ? = inconclusive; · = not tested or not shown. In the library only some 6.7% were active in any assay of this set; here they are far more common.

SMILES	T cruzi growth-1	C diff HTS	Pf Dd2 growth	T cruzi growth-2	T cruzi growth-3	3T3 cytotox	NIH3T3 tox 2
CNC[C@@H]1Oc2cc(C#Cc3ccccc3)ccc2S(=O)(=O)N([C@H](C)CO)C[C@H]1C	·	24.4	-66.0	·	·	·	·
C[C@@H]1CN([C@H](C)CO)C(=O)c2cc(NC(=O)Cc3ccccc3)ccc2O[C@@H](C)CCCCO[C@H]1CN(C)C(=O)Nc1ccccc1	-0.4	·	-8.0	·	·	·	·
CCCC(=O)Nc1ccc2c(c1)C(=O)N(C)C[C@@H](OC)[C@H](C)CN(C(=O)CC1CC1)[C@@H](C)CO2	-14.6	1.1	3.3	·	·	·	·
C[C@@H]1CN([C@@H](C)CO)C(=O)c2cc(C3=CCCC3)cnc2O[C@H]1CN(C)S(C)(=O)=O	·	0.2	17.2	·	·	·	·
C[C@@H](NC(=O)C[C@H]1CC[C@@H]2[C@H](COC[C@@H](O)CN2C)O1)c1ccccc1	-18.9	-4.0	22.9	·	·	·	·
Cc1cccc(-c2ccc([C@H]3[C@@H](CO)N4CCCCN(C(=O)c5ccc6c(c5)OCO6)C[C@H]34)cc2)c1	120.5*	0.0	-33.8	97.9*	105.5*	43.7*	107.2*
O=S(=O)(c1ccccc1F)N1CC[C@@H]2[C@H](CO)Nc3ccc(-c4ccccc4F)cc3[C@@H]21	45.0	6.5	8.0	·	·	·	·
C[C@H](CO)N1C[C@H](C)[C@H](CN(C)Cc2ccccn2)Oc2cc(C#C[C@@H](C)O)ccc2S1(=O)=O	-10.2	8.2	19.9	·	·	·	·
C[C@H]1CN([C@@H](C)CO)C(=O)c2cccc(NC(=O)Nc3cccc4ccccc34)c2O[C@@H]1CN(C)C(=O)Nc1ccc(F)cc1	15.3	1.8	-3.2	·	·	·	·
COc1cccc(S(=O)(=O)Nc2ccc3c(c2)OC[C@H](C)NC[C@@H](C)[C@H](OC)CN(C)C3=O)c1	64.7	-0.2	20.2	·	·	·	·
COc1ccc(NC(=O)Nc2cccc3c2O[C@H](CN(C)Cc2ccc(Cl)c(Cl)c2)[C@@H](C)CN([C@H](C)CO)C3=O)cc1	1.9	5.4	-27.7	·	·	·	·
C[C@H](CO)N1C[C@H](C)[C@@H](CN(C)Cc2ccc(C(=O)O)cc2)Oc2c(NC(=O)NC3CCCCC3)cccc2C1=O	-11.6	6.4	8.7	·	·	·	·
C[C@@H]1CN([C@@H](C)CO)S(=O)(=O)c2ccc(Br)cc2O[C@@H]1CN(C)Cc1cccnc1	112.2*	0.3	24.5	107.0*	80.4	10.8	13.1
O=C(Nc1cccc(Cl)c1)N1C[C@H]2[C@@H](c3ccccc31)[C@@H](CO)N2C(=O)C1CC1	32.4	-1.8	-31.7	·	·	·	·
COc1ccc(S(=O)(=O)Nc2ccc3c(c2)C(=O)N([C@H](C)CO)C[C@@H](C)[C@H](CN(C)C(=O)NC2CCCCC2)OCCCC[C@H](C)O3)cc1	·	-10.5	-48.2	·	·	·	·
Cc1noc(C)c1S(=O)(=O)N(C)C[C@H]1Oc2ccc(NC(=O)C3CCCCC3)cc2CC(=O)N([C@H](C)CO)C[C@@H]1C	22.2	2.0	-48.2	·	·	·	·
COc1ccc(S(=O)(=O)Nc2ccc3c(c2)C(=O)N([C@@H](C)CO)C[C@@H](C)[C@H](CN(C)C(=O)c2ccccc2)OCCCC[C@@H](C)O3)cc1	55.3	3.1	2.9	·	·	·	·
C[C@@H]1CN([C@H](C)CO)C(=O)c2cc(NC(=O)Nc3ccc4c(c3)OCO4)ccc2O[C@@H](C)CCCCO[C@H]1CN(C)Cc1ccc2c(c1)OCO2	·	·	-66.7	·	·	·	·
C[C@@H]1CCCCO[C@@H](CN(C)Cc2ccc3c(c2)OCO3)[C@H](C)CN([C@H](C)CO)C(=O)c2cc(NC(=O)Nc3ccccc3)ccc2O1	?	14.4	-78.6	99.5*	104.9*	11.9	104.2*
CCC(=O)N1C[C@H](C)[C@@H](OC)CN(C)C(=O)c2ccc(NC(=O)c3ccccc3)cc2OC[C@@H]1C	107.6*	·	-10.0	8.4	-2.5	17.8	6.3
Cc1cc(C(=O)Nc2cccc3c2O[C@@H](CN(C)Cc2ccc(Oc4ccccc4)cc2)[C@H](C)CN([C@H](C)CO)C3=O)n(C)n1	104.5*	1.1	-20.8	103.8*	58.9	15.1	104.3*
COc1ccc(CN(C)C[C@H]2OCc3cn(nn3)CCCC(=O)N([C@H](C)CO)C[C@@H]2C)cc1	-47.0	1.5	21.6	·	·	·	·
CCC(=O)N1CCCCN2[C@H](CO)[C@H](c3ccc(-c4cccnc4)cc3)[C@H]2C1	114.0*	1.7	-69.0	37.3	24.4	-3.3	9.3
C[C@H]1CN([C@@H](C)CO)C(=O)c2c(c3ccccc3n2C)-c2ccccc2CO[C@H]1CN(C)S(=O)(=O)c1ccccc1C#N	106.7*	3.6	-78.7	90.9	76.1	?	85.4*

Screening results as filed in PubChem BioAssay.
